From PubChem BioAssay (NCI) come the findings set out here.

The structures appear in SMILES notation. About 83,000 compounds went through this panel and 20% of them were active in at least one assay; those are over-represented in the sample as a whole.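 The endpoint reported here, percent growth, reads 100 for growth as untreated, 0 for no net growth and -100 for all cells dead.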 A number with no mark means an inactive call. Calls of active or inactive are those of the source. The calls were made as follows: active = growth percent below 10; inactive = the rest.

Test systems include HCT-15 colon; HT29 colon; SNB-75 CNS; SNB-19 CNS; U251 CNS; PC-3 prostate; SK-MEL-5 melanoma; UACC-62 melanoma; LOX IMVI melanoma; SK-MEL-28 melanoma.
What all share (assay): NCI-60 one-dose screen, 48 h (100 = growth as untreated, 0 = no growth, -100 = all killed)
Common to all, as to details: 10 µM unless noted

Consider `Nc1ncc(-c2ccc3ncnc(N4CCc5cc(F)c(Cl)cc54)c3c2)cn1`, for which the growth with HCT-15 colon is 44.2%; in the assay on HT29 colon it was 41.8%; with SNB-75 CNS, -6.4% (active); with SNB-19 CNS, 59.6%; in the assay with U251 CNS it was 54.8%; in the assay on PC-3 prostate it was 28.3%. For the same compound, the growth is 59.9% in the assay on SK-MEL-5 melanoma, 23.8% in the assay on UACC-62 melanoma, 37.6% with LOX IMVI melanoma and 65.1% with SK-MEL-28 melanoma.

Consider `COc1cc(/C=C/C(=O)c2ccc(-n3cc(CN4CCN(c5cc6c(cc5F)c(=O)c(C(=O)O)cn6C5CC5)CC4)nn3)cc2)cc(OC)c1OC`, for which the growth in the assay on HCT-15 colon was 90.6%; in the assay on HT29 colon, 99.2%; with SNB-75 CNS it was 85.7%; in the assay on SNB-19 CNS it was 76.7%; in the assay with U251 CNS, 68.4%; in the assay with PC-3 prostate it was 84.7%. Also, the growth in the assay with SK-MEL-5 melanoma was 79.7%; with UACC-62 melanoma it was 72.8%; with LOX IMVI melanoma it was 55.7%; in the assay on SK-MEL-28 melanoma, 92%.

For the compound `Cc1csc(Nc2nc(-c3cccc(Cl)c3)nc(C(Cl)(Cl)Cl)n2)n1`, the growth in the assay with HCT-15 colon was 53.9%; with HT29 colon it was 2.7% (active); in the assay on SNB-75 CNS, 3.48% (active); in the assay on SNB-19 CNS, 39.9%; in the assay with U251 CNS, 19.9%; in the assay with PC-3 prostate it was 39.7%. The growth is 88.8% in the assay on SK-MEL-5 melanoma, 74.2% in the assay on UACC-62 melanoma, 91.1% in the assay on LOX IMVI melanoma and 39.5% in the assay with SK-MEL-28 melanoma.

For the compound `O=C(CSc1nnc(-c2ccc(Cl)c(Cl)c2)n1-c1ccccc1)Nc1ccc(C(=O)/C=C/c2ccc(Cl)cc2)cc1`, the growth is 92.3% in the assay on HCT-15 colon; 85.9% in the assay on HT29 colon; 69.9% in the assay with SNB-75 CNS; 94.1% in the assay on SNB-19 CNS; 84% in the assay on U251 CNS; 62.5% with PC-3 prostate. The growth with SK-MEL-5 melanoma is 93.1%; in the assay with UACC-62 melanoma, 76.7%; with LOX IMVI melanoma it was 97.5%; in the assay on SK-MEL-28 melanoma, 104%.

For `COc1cc(OC)cc(C(=O)Nc2cnc(Nc3ccc(N4CCOCC4)nc3)nc2Oc2ccc(C(F)(F)F)cc2)c1`, the growth in the assay on HCT-15 colon was 75.4%; in the assay with HT29 colon, 46.8%; with SNB-75 CNS, -14.5% (active); in the assay on SNB-19 CNS, 44.1%; in the assay on U251 CNS it was 65.6%; in the assay with PC-3 prostate it was 71.4%. The growth was 93% in the assay with SK-MEL-5 melanoma, 76.3% in the assay with UACC-62 melanoma, 69.7% with LOX IMVI melanoma and 98.9% in the assay with SK-MEL-28 melanoma.

For `COC1=C(OC)C(=O)C(CCCCCCCCCCO)=C(C)C1=O`, the growth in the assay with HCT-15 colon is 79.7%; in the assay with HT29 colon it was 105%; in the assay on SNB-75 CNS, 62.1%; with SNB-19 CNS it was 93%; in the assay with U251 CNS it was 58.3%; in the assay on PC-3 prostate, 69.5%. For the same compound, the growth in the assay on SK-MEL-5 melanoma was 45%; in the assay with UACC-62 melanoma, 59.4%; with LOX IMVI melanoma, 11.5%; with SK-MEL-28 melanoma, 102%.

Turning to `COc1ccc2c(O)cc3c(c2c1)[C@H](CCl)CN3C(=O)c1cc2cc(NC(=O)CCN3CCOCC3)ccc2[se]1`, the growth is 0% (active) with HCT-15 colon; -39.8% (active) with HT29 colon; -87.8% (active) with SNB-75 CNS; -76.2% (active) with SNB-19 CNS; -85.7% (active) in the assay with U251 CNS; 74.1% with PC-3 prostate. Further, the growth is -85.9% (active) in the assay with SK-MEL-5 melanoma, -76.4% (active) in the assay on UACC-62 melanoma, -62.5% (active) in the assay on LOX IMVI melanoma and -58.7% (active) in the assay with SK-MEL-28 melanoma.

Take `Cc1ccc(S(=O)(=O)c2nc(-c3ccccc3)oc2S(C)=O)cc1` (stereo not given): the growth in the assay on HCT-15 colon was -53.1% (active); in the assay with HT29 colon it was -31.8% (active); with SNB-75 CNS, 66.7%; in the assay with SNB-19 CNS it was 68.9%; in the assay with U251 CNS, 45.1%; with PC-3 prostate it was 22.3%. For the same compound, the growth is 44.4% in the assay with SK-MEL-5 melanoma, 50.6% in the assay on UACC-62 melanoma, -87.7% (active) with LOX IMVI melanoma and -63.2% (active) in the assay with SK-MEL-28 melanoma.

Consider `CS(=O)(=O)c1cccc(Nc2ncc3cc(-c4ccccc4Cl)ccc3n2)c1`, for which the growth in the assay with HCT-15 colon is 12.1%; with HT29 colon it was 1.92% (active); with SNB-75 CNS it was -11.4% (active); in the assay on SNB-19 CNS, 36.2%; with U251 CNS, 16.6%; with PC-3 prostate, 12.3%. Moreover, the growth is -49.1% (active) with SK-MEL-5 melanoma, 4.77% (active) in the assay on UACC-62 melanoma, -6.95% (active) in the assay with LOX IMVI melanoma and 19.7% with SK-MEL-28 melanoma.

Turning to `COc1cc(NC(=O)c2cncnc2Nc2ccc3c(ccn3Cc3cccc(F)c3)c2)cc(OC)c1`, the growth was 33.7% in the assay on HCT-15 colon; 20% in the assay on HT29 colon; 8.48% (active) in the assay on SNB-75 CNS; 74.7% with SNB-19 CNS; 41.1% in the assay with U251 CNS; 43.5% in the assay with PC-3 prostate. Moreover, the growth is 59.7% in the assay with SK-MEL-5 melanoma, 55% with UACC-62 melanoma, 40.3% in the assay with LOX IMVI melanoma and 59.6% with SK-MEL-28 melanoma.

For the compound `O=C1Nc2ccccc2/C1=C/c1cccn1CCCCCCn1c2ccccc2c(=O)c2ccccc21`, the growth in the assay on HCT-15 colon was 23%; in the assay with HT29 colon it was 92.9%; in the assay on SNB-75 CNS it was 92.3%; in the assay on SNB-19 CNS, 97.1%; with U251 CNS it was 92.4%; in the assay on PC-3 prostate it was 40.1%. Further, the growth in the assay with SK-MEL-5 melanoma is 34.7%; in the assay with UACC-62 melanoma, 50.3%; in the assay with LOX IMVI melanoma, 91.2%; in the assay with SK-MEL-28 melanoma, 111%.

Consider `O=C(c1ccccc1)[C@@H](c1ccccc1)[C@]1(O)C(=O)Nc2ccccc21`, for which the growth was 100% with HCT-15 colon; 101% in the assay with HT29 colon; 83.7% in the assay with SNB-75 CNS; 94.1% with SNB-19 CNS; 101% with U251 CNS; 90.7% with PC-3 prostate. Moreover, the growth with SK-MEL-5 melanoma is 92.1%; with UACC-62 melanoma, 85.9%; in the assay on LOX IMVI melanoma it was 91.1%; with SK-MEL-28 melanoma it was 96.2%.

For the compound `C=C1/C(=C\C=C2/CCC[C@]3(C)[C@@H]([C@H](C)CCCC(C)(C)O)CC[C@@H]23)C[C@@H](OC(=O)CBr)C[C@@H]1O`, the growth was 54.6% in the assay with HCT-15 colon; 39.2% with HT29 colon; 49.1% with SNB-75 CNS; 94.6% in the assay with SNB-19 CNS; 70.6% in the assay with U251 CNS; 40% with PC-3 prostate. Also, the growth in the assay on SK-MEL-5 melanoma was 84.7%; with UACC-62 melanoma, 69%; with LOX IMVI melanoma, -50.9% (active); in the assay with SK-MEL-28 melanoma, 93.6%.
